Experimental data taken from PubChem BioAssay.
Active and inactive are the calls of the source.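 The calls were made as follows, unless noted: active = compound raises insulin release from rat beta cells at 5 mM glucose, no numeric limit stated; inactive = the rest.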 Residues, ends and D or L forms follow the SMILES beside them.

What was measured:
[1] = Wnt pathway potentiators raising nuclear beta-catenin – imaging, WNT3A-conditioned medium, mouse C2C12, NPC library, primary screen (AID 1117326; in the data active = nuclear beta-catenin stimulation mostly above about 4.2%, no sharp cut-off; inactive = mostly below about 10%; also: reference of the scale not given here); conditions: stronger effect = higher value
[2] = stimulators of insulin release from INS-1E, primary screen, cell-based, 5 mM glucose, NPC library (AID 1117329); conditions: rat INS-1E insulin secretion, at 10 µM, stronger effect = higher value; also: reference of the scale not given here
[3] = growth inhibition of GSK3B-pretreated HCT116 cells – cell-based, CellTiter-Glo, 0.2 to 20 µM (AID 1117336;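 active = compounds lowering colon cancer cell viability after pretreatment blocking the GSK3B kinase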); conditions: HCT116 viability after GSK3B inhibitor, at 20 µM, stronger effect = higher value
[4] = inhibition of endothelial tube formation, primary screen, imaging, VEGF stimulated, CD31 staining, tube area, NPC library (AID 1117340;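 active = compound that reduces growth-factor-driven endothelial tube area in a mixed cell culture, no cutoff stated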); conditions: VEGF-stimulated ADSC/ECFC co-culture, at 10 µM, stronger effect = higher value
[5] = GLP1 release stimulators, primary, NCI-H716, NPC library (AID 1117341;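 active = compound raises GLP1 secretion from the human gut endocrine cells, with no numeric limit stated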; also: reference of the scale not given here); conditions: NCI-H716 cells, at 10 µM, stronger effect = higher value
[6] = HCT116 colon cancer cell growth inhibition, primary screen, CellTiter-Glo luminescence, NPC library (AID 1117342;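 active = compounds that lower survival of HCT116 colon cancer cells in the luminescence readout, no numeric limit stated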); conditions: at 20 µM (top of the series)
[7] = reduced SW480 viability measured with CellTiter-Glo, NPC library, primary (AID 1117343;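 active = compounds that lower viability of the colon cancer cells in the luminescence readout, with no numeric limit stated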); conditions: CellTiter-Glo luminescence; at 20 µM (top of the series)
[8] = NPC library primary testing for decreased DLD-1 cell viability via CellTiter-Glo (AID 1117346;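 active = compounds that lower survival of DLD-1 colon cancer cells in the luminescence readout, no cutoff given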); conditions: DLD-1 viability, CellTiter-Glo luminescence; at 20 µM (top of the series)

Structure (SMILES) | nuclear beta-catenin stimulation ([1]; at 10 µM) | nuclear beta-catenin stimulation ([1]; stimulation, at 2 µM) | insulin secretion stimulation [2] | viability decrease [3] | tube area decrease [4] | GLP1 secretion stimulation [5] | inhibition of viability [6] | viability decrease (inhibition) [7] | viability decrease (inhibition) [8]
COc1ccccc1OC(=O)Oc1ccccc1OC | 1.1% (inactive) | 0.3% | -2.4% (inactive) | 6.05% (inactive) | 14.8% (inactive) | 1.6% (inactive) | 3.6% (inactive) | 31.6% (inactive) | 14.4% (inactive)
C#C[C@]1(O)CC[C@@H]2[C@@H]3CCC4=CCCC[C@@H]4[C@H]3C(=C)C[C@@]21CC | 1% (inactive) | -0.9% | -1.9% (inactive) | 99.1% (active) | 55.3% (active) | -7.2% (inactive) | 99% (active) | 102% (active) | 101% (active)
C[C@@H]1CCC[C@H](C)N1CCCC(O)(c1ccccc1)c1ccccn1 (stereo partly drawn) | 1% (inactive) | 0% | 2.6% (inactive) | -50.8% (inactive) | 12.8% (inactive) | 1.3% (inactive) | -3.7% (inactive) | 14.7% (inactive) | -14.8% (inactive)
c1ccc2c(c1)CCc1ccccc1N2 | 0.8% (inactive) | 2.8% | 0.55% (inactive) | 8.3% (inactive) | -22.5% (inactive) | 2% (inactive) | -2.9% (inactive) | -16.7% (inactive) | -6.2% (inactive)
COc1cc2c(cc1OC)C(C(C(=O)N(CCc1ccc(OC)c(OC)c1OC)CCc1ccc(OC)c(OC)c1OC)c1ccccc1)=NCC2 (stereo not drawn) | 4.4% (inactive) | 8.3% | -0.9% (inactive) | 74.1% (active) | 20.6% (inactive) | 4.1% (inactive) | 83.5% (active) | 87.9% (active) | 69.8% (active)
CCCSS/C(CCO)=C(\C)N(C=O)Cc1cnc(C)nc1N | -1.4% (inactive) | -0.7% | 10.2% (inactive) | 33.3% (inactive) | 55.3% (active) | -4.8% (inactive) | 19.1% (inactive) | 45.4% (inactive) | 65.6% (active)
O=C(O)C1CSC(C(=O)O)N1 (stereo not drawn) | 0.7% (inactive) | 1.2% | -0.4% (inactive) | -6.8% (inactive) | -2.5% (inactive) | -3.3% (inactive) | 2.5% (inactive) | 4% (inactive) | -8.7% (inactive)
COc1cc(C(=S)N2CCOCC2)ccc1O | 1.6% (inactive) | 0% | 3.9% (inactive) | -5.7% (inactive) | 1.9% (inactive) | -3.6% (inactive) | -4.3% (inactive) | -4.6% (inactive) | -2.7% (inactive)
Oc1cccc(O)c1O | 5% (inactive) | 2.5% | 2.5% (inactive) | 68.9% (active) | 24.9% (inactive) | -1% (inactive) | 45.7% (inactive) | 101% (active) | 17.2% (inactive)
O=C1Nc2ccccc2C1(c1ccc(O)cc1)c1ccc(O)cc1 | -0.4% (inactive) | -1.6% | 0.6% (inactive) | 54.5% (active) | 16.2% (inactive) | 5.4% (inactive) | 71.7% (active) | 38.2% (inactive) | 56.5% (active)
O=C(O)CCC(=O)O | 0% (inactive) | 0.2% | -1% (inactive) | -5.25% (inactive) | -24.1% (inactive) | 1.6% (inactive) | -15.8% (inactive) | 10% (inactive) | -6.5% (inactive)
CC(C)=CCNc1ncnc2c1ncn2[C@@H]1O[C@H](CO)[C@@H](O)[C@H]1O | 4.6% (inactive) | 1.9% | 1.8% (inactive) | 109% (active) | 106% (active) | 0.8% (inactive) | 111% (active) | 110% (active) | 101% (active)
O[C@@H]1CO[C@H]2[C@@H]1OC[C@@H]2O | 1% (inactive) | 1% | -2% (inactive) | 2.15% (inactive) | 16.5% (inactive) | 1.1% (inactive) | -9.1% (inactive) | 51.8% (active) | -4.4% (inactive)
CCCCCCCCCCCC[N+](C)(C)Cc1ccccc1 | 7.4% (inactive) | -1.2% | 1.9% (inactive) | 99.3% (active) | 108% (active) | -2.1% (inactive) | 99.6% (active) | 78.1% (active) | 101% (active)
CC(C)NC(=O)c1ccc(C=O)cc1 | 0% (inactive) | -0.8% | -0.75% (inactive) | 18.8% (inactive) | -7.2% (inactive) | 2.1% (inactive) | -5.1% (inactive) | -15.1% (inactive) | -5.8% (inactive)
c1ccc(C(O[C@H]2CCCN(CCc3ccc4c(c3)OCO4)C2)c2ccccc2)cc1 | 0.9% (inactive) | 1.5% | 5.45% (inactive) | 100% (active) | -6.8% (inactive) | 0.6% (inactive) | 96.3% (active) | 101% (active) | 90.1% (active)
Nc1c(NC/C=C\COc2cc(CN3CCCCC3)ccn2)c(=O)c1=O | 0.1% (inactive) | -1.1% | 0.1% (inactive) | 2.9% (inactive) | 1% (inactive) | 4% (inactive) | 8.6% (inactive) | -4.4% (inactive) | -5% (inactive)
C=CCOc1cc(Cl)ccc1C(=O)NCCN(CC)CC | -0.4% (inactive) | 0.3% | 16.7% (inactive) | 11% (inactive) | -13% (inactive) | 9.1% (inactive) | 30% (inactive) | 32.4% (inactive) | -3.9% (inactive)
Clc1ccc2c(c1)Nc1ccccc1S2 | 0.9% (inactive) | -2.3% | 4.2% (inactive) | 55.6% (active) | 26.5% (inactive) | -3.1% (inactive) | 32.4% (inactive) | 31.8% (inactive) | 17.5% (inactive)
O=C(Nc1ccc([N+](=O)[O-])cc1)Nc1ccc([N+](=O)[O-])cc1 | 3.2% (inactive) | 1.9% | -3.6% (inactive) | -7.9% (inactive) | 62.3% (active) | -0.9% (inactive) | -44.5% (inactive) | 44.3% (inactive) | -16.4% (inactive)
CCOC(=O)CN1CCCC1=O | 1.9% (inactive) | 21% | 2.1% (inactive) | 1.1% (inactive) | -17.2% (inactive) | -1.8% (inactive) | -0.8% (active) | -15.1% (inactive) | 1% (inactive)
O=C(O)c1ccc(OCCN2CCCCC2)cc1 | -1% (inactive) | -0.1% | -2.35% (inactive) | 2.1% (inactive) | 4.5% (inactive) | 4% (inactive) | -8.6% (inactive) | -5.5% (inactive) | 0.5% (inactive)
CCCCCCCCCCCCSCCOCCO | 0.7% (inactive) | 2% | -1.7% (inactive) | 9.65% (inactive) | 6.6% (inactive) | 1.9% (inactive) | -38.8% (inactive) | 122% (active) | 94.7% (active)
CC(NC(CCc1ccccc1)C(=O)O)C(=O)N1C(=O)N(C)CC1C(=O)O (stereo not drawn) | -1.2% (inactive) | 1.8% | 5.3% (inactive) | -39.7% (inactive) | 6% (inactive) | -5.4% (inactive) | 2.8% (inactive) | 4.5% (inactive) | -6% (inactive)
CCS(=O)(=O)c1ccc(OC)c(C(=O)OC)c1 | -0.3% (inactive) | -1.7% | 0.9% (inactive) | -5.9% (inactive) | -10% (inactive) | 1% (inactive) | 7.3% (inactive) | -1.8% (inactive) | 8.8% (inactive)
CC/C=C(\C(=O)N[C@@H]1C(=O)N2C(C(=O)OCOC(=O)C(C)(C)C)=C(COC(N)=O)CS[C@H]12)c1csc(N)n1 | -1% (inactive) | -0.1% | 1.85% (inactive) | -5.5% (inactive) | -9.6% (inactive) | -0.1% (inactive) | -6.4% (inactive) | -3.4% (inactive) | -17.7% (inactive)
CC(=O)N[C@@H](CO)C(=O)N[C@@H](CC(=O)O)C(=O)N[C@@H](CCCCN)C(=O)N1CCC[C@H]1C(=O)O (Ac-SDKP-OH) | 0.3% (inactive) | 0.6% | 1.8% (inactive) | -7.1% (inactive) | -14.3% (inactive) | -1.6% (inactive) | -0.1% (inactive) | -6% (inactive) | 7% (inactive)
